Experimental findings from the supplement of paper PMC11732987, “Enantioselective OTUD7B fragment discovery through chemoproteomics screening and high-throughput optimisation” (Communications Chemistry, 2025) are described below.

Values without a mark were called inactive.

Sequence of UniProt Q9NUU6 (Q9NUU6 whole entry): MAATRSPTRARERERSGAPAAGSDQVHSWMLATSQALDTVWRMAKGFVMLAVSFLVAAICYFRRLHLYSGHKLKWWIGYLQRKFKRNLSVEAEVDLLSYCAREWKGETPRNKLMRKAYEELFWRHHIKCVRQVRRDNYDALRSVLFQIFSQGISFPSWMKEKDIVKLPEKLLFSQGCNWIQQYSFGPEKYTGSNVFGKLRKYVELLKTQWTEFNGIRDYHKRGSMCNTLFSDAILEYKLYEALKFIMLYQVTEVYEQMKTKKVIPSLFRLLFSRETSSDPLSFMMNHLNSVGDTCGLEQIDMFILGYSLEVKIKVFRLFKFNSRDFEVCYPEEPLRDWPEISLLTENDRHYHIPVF
Sequence of UniProt O00303 (O00303 whole entry): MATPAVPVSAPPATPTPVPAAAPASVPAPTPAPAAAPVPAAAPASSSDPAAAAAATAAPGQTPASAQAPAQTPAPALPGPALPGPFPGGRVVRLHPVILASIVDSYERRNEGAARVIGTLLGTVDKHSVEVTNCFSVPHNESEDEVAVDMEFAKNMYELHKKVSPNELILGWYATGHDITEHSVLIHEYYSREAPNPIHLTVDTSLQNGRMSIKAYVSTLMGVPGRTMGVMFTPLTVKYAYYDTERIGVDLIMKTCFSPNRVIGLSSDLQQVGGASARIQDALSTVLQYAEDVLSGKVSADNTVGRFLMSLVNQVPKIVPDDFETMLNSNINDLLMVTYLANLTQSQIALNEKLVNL
Sequence of UniProt Q92905 (Q92905 whole entry, looked up): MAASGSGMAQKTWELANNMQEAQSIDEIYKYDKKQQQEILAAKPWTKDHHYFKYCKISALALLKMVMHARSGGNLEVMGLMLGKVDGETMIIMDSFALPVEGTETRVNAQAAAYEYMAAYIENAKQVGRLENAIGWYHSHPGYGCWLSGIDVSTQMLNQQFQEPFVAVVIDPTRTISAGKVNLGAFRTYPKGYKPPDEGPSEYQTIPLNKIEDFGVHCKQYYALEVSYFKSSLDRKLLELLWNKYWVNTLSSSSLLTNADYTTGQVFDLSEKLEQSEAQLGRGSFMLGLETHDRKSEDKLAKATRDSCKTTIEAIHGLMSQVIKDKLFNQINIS
Sequence of UniProt Q8N6M0 (Q8N6M0 whole entry): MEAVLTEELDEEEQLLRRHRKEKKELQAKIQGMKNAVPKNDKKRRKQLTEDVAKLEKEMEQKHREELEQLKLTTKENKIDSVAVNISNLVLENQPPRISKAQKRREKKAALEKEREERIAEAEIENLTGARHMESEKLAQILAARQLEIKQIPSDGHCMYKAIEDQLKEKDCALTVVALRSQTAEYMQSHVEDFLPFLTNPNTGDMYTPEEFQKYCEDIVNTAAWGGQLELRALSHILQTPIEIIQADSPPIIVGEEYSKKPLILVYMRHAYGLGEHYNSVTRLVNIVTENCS
Sequence of UniProt Q86UV5 (Q86UV5 whole entry): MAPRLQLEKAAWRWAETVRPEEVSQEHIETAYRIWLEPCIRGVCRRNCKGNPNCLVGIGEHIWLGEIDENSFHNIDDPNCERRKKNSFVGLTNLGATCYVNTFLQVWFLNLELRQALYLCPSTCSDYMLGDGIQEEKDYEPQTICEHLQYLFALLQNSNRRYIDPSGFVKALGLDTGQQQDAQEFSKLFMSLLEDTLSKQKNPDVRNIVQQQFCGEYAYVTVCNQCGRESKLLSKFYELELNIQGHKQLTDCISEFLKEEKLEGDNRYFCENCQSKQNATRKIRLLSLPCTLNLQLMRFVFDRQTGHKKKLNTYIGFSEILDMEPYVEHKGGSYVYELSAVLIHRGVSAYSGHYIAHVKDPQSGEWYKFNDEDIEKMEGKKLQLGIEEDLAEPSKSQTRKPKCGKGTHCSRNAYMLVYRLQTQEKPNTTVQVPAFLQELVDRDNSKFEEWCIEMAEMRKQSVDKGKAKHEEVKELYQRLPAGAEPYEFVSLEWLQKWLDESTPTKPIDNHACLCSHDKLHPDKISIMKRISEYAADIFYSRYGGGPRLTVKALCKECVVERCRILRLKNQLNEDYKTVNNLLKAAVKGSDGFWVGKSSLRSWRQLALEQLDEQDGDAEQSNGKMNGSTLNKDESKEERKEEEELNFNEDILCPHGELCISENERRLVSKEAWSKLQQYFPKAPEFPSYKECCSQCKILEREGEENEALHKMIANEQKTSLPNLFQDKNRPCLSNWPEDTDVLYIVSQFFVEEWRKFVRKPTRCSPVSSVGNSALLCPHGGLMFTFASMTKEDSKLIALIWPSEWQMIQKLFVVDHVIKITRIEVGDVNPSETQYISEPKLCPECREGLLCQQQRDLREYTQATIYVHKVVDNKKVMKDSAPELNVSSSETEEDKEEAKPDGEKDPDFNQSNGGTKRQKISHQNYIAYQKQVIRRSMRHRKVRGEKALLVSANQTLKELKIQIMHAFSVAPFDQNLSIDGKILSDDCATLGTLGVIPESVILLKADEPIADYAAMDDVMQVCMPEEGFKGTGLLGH
Sequence of UniProt P51784 (P51784 whole entry): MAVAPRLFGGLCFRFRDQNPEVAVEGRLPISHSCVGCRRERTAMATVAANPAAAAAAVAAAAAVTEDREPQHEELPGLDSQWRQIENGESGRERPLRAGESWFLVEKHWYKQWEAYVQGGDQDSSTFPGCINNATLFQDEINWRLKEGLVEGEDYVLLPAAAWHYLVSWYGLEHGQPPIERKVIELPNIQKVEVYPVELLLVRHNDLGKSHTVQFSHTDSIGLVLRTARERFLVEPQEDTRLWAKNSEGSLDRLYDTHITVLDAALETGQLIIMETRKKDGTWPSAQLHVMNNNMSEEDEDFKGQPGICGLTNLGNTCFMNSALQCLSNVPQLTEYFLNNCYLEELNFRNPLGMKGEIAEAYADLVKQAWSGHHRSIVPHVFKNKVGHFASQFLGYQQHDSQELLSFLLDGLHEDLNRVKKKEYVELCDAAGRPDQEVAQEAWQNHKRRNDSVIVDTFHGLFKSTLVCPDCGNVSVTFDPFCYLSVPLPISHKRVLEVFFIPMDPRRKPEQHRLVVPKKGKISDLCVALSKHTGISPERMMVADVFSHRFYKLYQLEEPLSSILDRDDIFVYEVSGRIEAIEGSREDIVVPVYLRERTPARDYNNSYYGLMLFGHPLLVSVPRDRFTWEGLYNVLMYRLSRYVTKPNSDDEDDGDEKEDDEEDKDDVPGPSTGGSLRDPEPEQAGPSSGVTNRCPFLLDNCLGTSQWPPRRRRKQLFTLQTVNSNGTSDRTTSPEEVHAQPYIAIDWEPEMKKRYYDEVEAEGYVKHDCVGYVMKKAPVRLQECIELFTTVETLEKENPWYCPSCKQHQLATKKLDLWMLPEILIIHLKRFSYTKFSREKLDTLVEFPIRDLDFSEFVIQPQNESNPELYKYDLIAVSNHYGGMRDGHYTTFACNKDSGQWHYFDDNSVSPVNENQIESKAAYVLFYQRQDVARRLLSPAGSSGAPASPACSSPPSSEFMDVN
Sequence of UniProt P15374 (P15374 whole entry): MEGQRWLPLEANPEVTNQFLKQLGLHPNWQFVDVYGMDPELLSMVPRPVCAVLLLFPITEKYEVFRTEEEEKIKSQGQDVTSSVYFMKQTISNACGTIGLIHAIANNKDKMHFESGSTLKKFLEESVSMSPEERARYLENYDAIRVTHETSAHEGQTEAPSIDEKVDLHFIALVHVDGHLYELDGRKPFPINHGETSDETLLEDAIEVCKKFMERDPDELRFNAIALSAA
Sequence of UniProt Q9H9J4 (Q9H9J4 whole entry): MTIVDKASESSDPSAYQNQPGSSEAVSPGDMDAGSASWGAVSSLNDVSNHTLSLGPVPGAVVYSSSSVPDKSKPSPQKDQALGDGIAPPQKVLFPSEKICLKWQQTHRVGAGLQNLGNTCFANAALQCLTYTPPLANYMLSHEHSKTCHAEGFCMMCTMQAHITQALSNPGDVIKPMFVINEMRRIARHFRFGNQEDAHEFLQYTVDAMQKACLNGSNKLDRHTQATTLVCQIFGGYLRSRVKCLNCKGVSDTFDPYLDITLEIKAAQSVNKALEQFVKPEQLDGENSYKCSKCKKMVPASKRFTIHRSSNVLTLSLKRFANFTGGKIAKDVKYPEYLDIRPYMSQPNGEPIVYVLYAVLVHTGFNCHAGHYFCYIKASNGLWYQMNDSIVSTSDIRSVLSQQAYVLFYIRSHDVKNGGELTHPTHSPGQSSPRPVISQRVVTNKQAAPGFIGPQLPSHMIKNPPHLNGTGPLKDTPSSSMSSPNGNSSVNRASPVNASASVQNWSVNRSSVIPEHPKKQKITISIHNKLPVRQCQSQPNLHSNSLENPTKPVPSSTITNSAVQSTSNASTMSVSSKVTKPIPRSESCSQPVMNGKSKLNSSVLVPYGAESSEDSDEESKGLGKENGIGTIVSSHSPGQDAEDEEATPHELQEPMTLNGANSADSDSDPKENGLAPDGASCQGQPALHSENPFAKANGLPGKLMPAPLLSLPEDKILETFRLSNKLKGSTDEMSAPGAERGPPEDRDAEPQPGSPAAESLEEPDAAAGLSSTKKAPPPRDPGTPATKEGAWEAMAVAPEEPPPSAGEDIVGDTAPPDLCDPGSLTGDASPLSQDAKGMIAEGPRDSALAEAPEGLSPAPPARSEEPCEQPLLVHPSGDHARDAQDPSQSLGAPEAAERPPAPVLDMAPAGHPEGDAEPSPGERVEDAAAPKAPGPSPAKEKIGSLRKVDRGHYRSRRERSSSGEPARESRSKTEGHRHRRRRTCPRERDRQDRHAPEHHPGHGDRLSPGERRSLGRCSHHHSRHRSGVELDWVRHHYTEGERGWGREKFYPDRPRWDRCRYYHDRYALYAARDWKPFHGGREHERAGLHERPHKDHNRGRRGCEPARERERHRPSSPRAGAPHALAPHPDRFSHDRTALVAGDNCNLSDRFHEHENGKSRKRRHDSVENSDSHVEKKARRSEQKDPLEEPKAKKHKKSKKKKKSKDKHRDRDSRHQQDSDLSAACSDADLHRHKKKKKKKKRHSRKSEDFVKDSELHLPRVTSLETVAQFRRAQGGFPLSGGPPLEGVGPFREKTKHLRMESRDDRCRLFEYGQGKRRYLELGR

Compound in the first assay: ClCC(=O)NC1(CCCC1)C#N
The assay is described as follows: log2 ratio of Biotin-Ahx-Ub-VS probe labelling (compound/DMSO); higher = less target engagement, active = hit call of the paper (q ≤ 0.05, log2 ratio ≤ -1). The note with it: compound concentration: 50uM; treatment time: 3 h. As for the experimental part:
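Round 2 competitive ABPP in HEK293T lysate. Compounds were tested at 50 and 200 µM for 3 h, followed by Biotin-Ahx-Ub-VS enrichment and diaPASEF LC-MS/MS. Values are the average log2 ratio (compound/DMSO) from an unpaired t-test (n=3 treated, n=26 DMSO).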
Take UniProt O00487: the “log2 ratio of Biotin-Ahx-Ub-VS probe labelling” value (“log2 ratio” below) is 0.252.
Consider USP25 (UniProt Q9UHP3), for which the “log2 ratio” value is -0.312.
Same read-out and setting: the value for UniProt P51784 was 0.0618.
On the same count and under the same terms, to EIF3F (UniProt O00303) belongs 0.000219.
USP16 (UniProt Q9Y5T5): the “log2 ratio” value was -0.176.
Still for that read-out and setting: the value for PRPF8 (UniProt Q6P2Q9) was -0.0469.
On the same count and under the same terms, the value for PSMD7 (UniProt P51665) was -1.2; that for UniProt Q70EL2 was -0.267.
Same read-out and setting: the value for USP8 (UniProt P40818) was -0.191; that for COPS5 (UniProt Q92905) was 0.531; that for USP9X (UniProt Q93008) was -0.227.
Regarding UCHL3 (UniProt P15374), the “log2 ratio” value is -0.252.
Take USP19 (UniProt O94966): the “log2 ratio” value was -0.227.
As for USP14 (UniProt P54578), the “log2 ratio” value is 0.0754.
For OTUD6B (UniProt Q8N6M0), the “log2 ratio” value was -0.241.
Same read-out and setting: to UCHL1 (UniProt P09936) belongs -0.205; to FAM105A (UniProt Q9NUU6), -0.0646; to USP42 (UniProt Q9H9J4), -0.155.
For the target USP48 (UniProt Q86UV5), the “log2 ratio” value is -0.156.
For the target VCPIP1 (UniProt Q96JH7), the “log2 ratio” value is -0.312.

The same assay, now with this note: compound concentration: 200uM; treatment time: 3 h.
Take UniProt O00487: the “log2 ratio” value is 0.0206.
Still for that read-out and setting: the value for USP25 (UniProt Q9UHP3) was -1.01 (active).
Same read-out and setting: the value for UniProt P51784 was 0.0228.
In the case of EIF3F (UniProt O00303), the “log2 ratio” value is 0.192.
As for USP16 (UniProt Q9Y5T5), the “log2 ratio” value is -0.253.
PRPF8 (UniProt Q6P2Q9): the “log2 ratio” value is -0.0301.
The same measure, in the same setting: to PSMD7 (UniProt P51665) belongs -0.91; to UniProt Q70EL2, 0.248.
Same read-out and setting: to USP8 (UniProt P40818) belongs -0.0614; to COPS5 (UniProt Q92905), 0.0873.
For the target USP9X (UniProt Q93008), the “log2 ratio” value was -0.123.
Still for that read-out and setting: the value for UCHL3 (UniProt P15374) was -0.294.
Turning to USP19 (UniProt O94966), the “log2 ratio” value is -0.0992.
The same measure, in the same setting: to USP14 (UniProt P54578) belongs 0.244.
Same read-out and setting: to OTUD6B (UniProt Q8N6M0) belongs -0.219.
The same measure, in the same setting: the value for UCHL1 (UniProt P09936) was -0.155; that for FAM105A (UniProt Q9NUU6) was 0.0452.
In the case of USP42 (UniProt Q9H9J4), the “log2 ratio” value is -0.0948.
Consider USP48 (UniProt Q86UV5), for which the “log2 ratio” value was -0.0443.
For the target VCPIP1 (UniProt Q96JH7), the “log2 ratio” value was -0.217.
